Only a selection was taken, and hits are over-represented in it overall. No count for the full screen is at hand.
system: T1, Caupolican (Caup) homeodomain DNA-binding domain; experiment: PBM E-score (8-mer, recovered from the published 9-mer minima) (E-score (dimensionless, -0.5 to 0.5)); Drosophila protein; higher = stronger relative binding preference, active = 0.31 or more
T1 sequence: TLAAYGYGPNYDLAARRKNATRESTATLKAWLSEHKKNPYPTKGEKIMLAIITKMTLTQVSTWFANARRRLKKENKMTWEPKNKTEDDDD
Summary of the method: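 An enrichment score, with higher meaning stronger, expresses relative binding preference for each short DNA word. The protein used was Caup's homeodomain DNA-binding domain (residues 214-303), produced by in vitro transcription and translation and tested at 100 nM on custom-designed protein binding microarrays. The 8-mer values were recovered from published 9-mer scores, each equal to the lower of its two constituent 8-mer scores.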

PBM E-score, inactive:
CGTCTAAG -0.13, CGACGATC 0.00125, GCATGGAC -0.00539, ATTTCTCA 0.0413, GCTCCATA -0.111, GTGTGTAA 0.275, AGGCAATA 0.0132, CAGTTCTA 0.0212, GCGTTTAC -0.0438, AGGTGGCC -0.286, AAGCCTAC -0.0275, GTCGCTTA 0.0465, AGAGGTGG -0.107, TCTGTTCA 0.0822, ATCTGTGC 0.0661, TAAATATA 0.187, CACACATA 0.164, AAAACATA 0.284, ACTATAAT 0.162, GAGTTATC 0.0344, TAACATCA 0.305, AGAGATGA -0.00602, AAATGTAG 0.0799, GAGCGGCA -0.199, ATAAACAC 0.251, AGTCCGGG -0.154, CAGCTACG -0.101, ACAGGCGT -0.013, CACCGAAC 0.0165, CATCTGGG -0.0619, CGTAAAAC -0.0282, GGACATGA 0.304, CTCATGTC 0.306, CCCATGGA 0.021, CCATATGG -0.073, AAAACGTG 0.0311, GGCCGTAA -0.148, CCATCAGA -0.105, GACAAGCC 0.212, ATTGCCAG -0.0611, CCCACGAG -0.148, CAATACAC 0.271, GTGTTCGA 0.236, TGCATGAA 0.126, CTGTATAC 0.246, AGCGTTCG -0.141, ATGCATGC 0.107, GAACACGC 0.254, CGGTCATA -0.0654, ATCTCCCC -0.153, CTACAAAA 0.123, AACGATGG -0.0529, AACATCTC 0.254, GCCGGGGA -0.241, CGTTATTA 0.116, CGTATCAA 0.0341, GAGGTACC -0.137, CGGTGAAA -0.001, GCAACAAA 0.15, GATGTCCA 0.195, GCTTACAC 0.169, ACATGGAA 0.296, AAGGCGCG -0.205, AAAGTTGG 0.0235, AGAACAAT 0.21, ATAAAGGC -0.111, GACAAAAC 0.137, CGCATGCA 0.025, TCGTCAGA -0.0168, AACACATC 0.202, CTATTTTC 0.101, ATCAGTAC 0.201, CCGTGTCA 0.278, CCAAAAAG -0.00726, ACATAAGG 0.2, CTACACGA 0.295, AAACGTGG -0.051, ACGTGTCT 0.244, GCTTCCAC -0.182, AAGGGTTC -0.134, ATTGTAAC 0.308, GAACACTA 0.103, GTGTCACA 0.29, GACCTCTA -0.142, CCTCCAAC -0.102, ACGCTGTG 0.0319, AAACAATG 0.256, CTACTCTC -0.105, ATCGGTAC 0.0373, GAAATGTA 0.131, ATGCGGGA -0.0659, GCGACAAC 0.224, ATATGTGA 0.25, ATCAACAA 0.289, CTGTTGAC 0.137, ATGTCAAG 0.309, GTATAAGA 0.112, CGCATGCC -0.0847, CCATGTGA 0.0957, AAACTTTC -0.0217, ACTCTGCG -0.03, GGCAAGCA -0.119, CGTGAACA 0.206, GTGACAAC 0.303, ACTGCCGG -0.163, ATAGCTCA -0.0365, CACATGGA 0.156, GCAGTCCC -0.194, AGATCGGA 0.0416, AATGTAAT 0.303, ATGTGTGG 0.0766, CCCATAAC 0.0433, ACTGTTCA 0.0851, AGAACGCC -0.114, ACGACAAT 0.186, ATTTACAC 0.259, CGGTGTTA 0.179, GCATTTAA 0.11, CCCTGAGG -0.185, CACGTGTC 0.266, ATCTAGTG 0.0489, CTGTTAAC 0.117, GCATGCGC -0.104, TCTGTAAA 0.0832, AAACACAT 0.229, AATCTCAG 0.0346, CCGGGTCA -0.18, GAAATGTC 0.114, AAAGGTCT -0.0899, GAGCTCTA -0.0532, CAACACGA 0.267, GACTACAA 0.222, AGTGCGCC -0.17, CCTGTTAC 0.254, AGCGAGAC -0.0966, AGTAGTAA 0.168, AAATGCAA 0.0939, CATACAAG 0.3, AATTGTAA 0.209, AATACAAC 0.305, ATCACAAC 0.212, TAGCTCGA -0.0721, GCCTGTAC 0.164, CCAGCCGG -0.247, CGAATCTC 0.0162, ATAGGGGA -0.137, CCAAGTAC 0.0484, CCGCTACC -0.0854, CTAGGAGC -0.193, ATAGTCCG 0.00249, CTTATTGA 0.0828, AATATGTG 0.259, CCATAGCA 0.0725, CGGCCCTC -0.331, ATAGTCGG -0.0656, ACCATGCC -0.0174, CGTGATAG -0.0553, CCTTAAGG -0.154, ATGTATAG 0.276, AATTTTCT 0.0254, CTGTTATA 0.187, CAGTTAAG 0.0884, CAACGCAA 0.0313, GCGCTGCC -0.257, CCGAGTCG -0.169, ACATCATC 0.251, TCCTGTAA 0.2, ATATGCAA 0.123, GGATGTGA 0.081, AAGATGGT 0.109, GAAACCCA 0.0044, CGGTAGGC -0.149, GGGCTTAC -0.119, CAGCCGCA -0.26, CCATGGTA 0.133, ACTTTTCG 0.0288, CCGCATAG -0.0554, ATGGTTGG -0.0636, ACAACGTA 0.255, GCTGCGGA -0.178, AGTATCAA 0.148, CCATGATA 0.0656, GATACACA 0.241, GATTACTA 0.184, GCCATCGA -0.0979

PBM E-score, active:
GTTACACA 0.339, CTTGTAAC 0.424, ATACATGC 0.374, ACGTACAT 0.337, ATGACAAG ≥ 0.378, AACATGAT ≥ 0.424, ATCAACAT 0.371, ACAAACAT 0.368, GTGTGTCA ≥ 0.312, GTGTTGTA 0.395, AGACATGG 0.329, ATTGTACA 0.417, GAGGTACA 0.326, ATGTCACG 0.367, AATGACAA 0.346, TAACATAA 0.327, ACACGATG 0.347, CGAACATA 0.343, AACATAAT ≥ 0.327, GGTTGTTA 0.324, ACATGCCA 0.336, AGTGTACA 0.337, ACATGTTG 0.453, GTAGACAA 0.313, ATCATGTA ≥ 0.435, ACATGCAA 0.323, ACTTGTAC 0.407, CGTGTAAG 0.333, ATGTCATA 0.4, ATGTATCC 0.332, AGAACAAG 0.329, AACTACAT 0.408, AACACACA ≥ 0.313, ATGTTGTA 0.431, ACATGCAT 0.376, ATTACATA ≥ 0.385, CTACAACA 0.332, ATAACATA 0.356, GATGTACC 0.366, CACTTGTA 0.318, ACTTGTAT 0.391, GTTGTCTA 0.321
